# This is part of a sample that, as a whole, favours compounds with a hit. Of some 83,000 tested, about 20% had one in any assay.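 Single-dose data. Exposure time 48 hours. Values below 10 considered active.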 Values without a mark were called inactive. Active and inactive are the calls of the source.
# Assays:
# Test in all cases: NCI-60 one-dose screen, 48 h (100 = growth as untreated, 0 = no growth, -100 = all killed)
# Conditions in all cases: 10 µM unless noted
# [1] = tested on: SK-MEL-2 melanoma
# [2] = tested on: EKVX NSCLC
# [3] = tested on: SN12C renal
# [4] = tested on: UO-31 renal
# [5] = tested on: TK-10 renal
# [6] = tested on: ACHN renal
# [7] = tested on: CAKI-1 renal
# [8] = tested on: A498 renal
# [9] = tested on: CCRF-CEM leukemia
# [10] = tested on: MOLT-4 leukemia
# [11] = tested on: SR leukemia
# [12] = tested on: RPMI-8226 leukemia
# [13] = tested on: OVCAR-8 ovarian
# [14] = tested on: OVCAR-5 ovarian
# [15] = tested on: OVCAR-4 ovarian
# [16] = tested on: SK-OV-3 ovarian
# [17] = tested on: IGROV1 ovarian
# [18] = tested on: OVCAR-3 ovarian
# [19] = tested on: HS 578T breast
# [20] = tested on: NCI/ADR-RES ovarian
SMILES,growth [1],growth [2] [%],growth [3],growth [4],growth [5],growth [6],growth [7],growth [8],growth [9],growth [10],growth [11],growth [12],growth [13],growth [14],growth [15],growth [16],growth [17],growth [18],growth [19],growth [20]
CCN(CC)c1ccc2c(cc1=O)[C@@H](NC(C)=O)CCc1cc(OC)c(OC)c(OC)c1-2,4.73% (active),44.6,32.9%,58.3%,30.8%,30.3%,64.3%,-15.9% (active),9.47% (active),2.09% (active),-14.1% (active),14.9%,12.3%,54.1%,48.2%,24.3%,28%,-24.9% (active),40.5%,85.7%
COc1cc(C2CC(c3ccccc3)=NN2C=O)ccc1Oc1ccnc2cc(Cl)ccc12 (stereo not drawn),82.4%,33.5,65.4%,47.2%,91.1%,68.9%,49.6%,76.4%,45.7%,12.8%,50.4%,32.1%,38.7%,84.2%,35%,86.6%,80.1%,69.9%,76.2%,22.9%
O=C(Nc1cccc(N=Cc2c(O)ccc3ccccc23)c1)c1ccccc1,87.9%,93.8,99%,65.9%,92.4%,96.3%,84.7%,103%,90.8%,147%,101%,94.6%,93%,108%,88.1%,90.4%,101%,103%,97.4%,103%
COCc1nc(NS(=O)(=O)c2ccc(N)cc2)nc(C)c1Br,96.6%,95.9,108%,95.4%,93.1%,102%,102%,118%,103%,103%,89.3%,106%,110%,106%,123%,96.9%,103%,112%,112%,104%
CCOC(=O)c1ccc2c(c1)nc(-c1ccc(Cl)cc1)n2-c1cc(C(C)(C)C)[nH]n1,38.7%,47.6,60.5%,36.3%,84.9%,35.8%,25.5%,45.3%,22.3%,9.68% (active),-22.3% (active),75.6%,70.1%,60.5%,63.5%,18.9%,42.3%,13.5%,53.9%,4.4% (active)
CCCCCCCC/C=C\CCCCCCCC(=O)OCCCCCC,123%,84.9,111%,91.8%,112%,107%,96%,70.5%,98.8%,104%,105%,104%,100%,117%,113%,99.3%,108%,113%,,
COc1cc(Nc2ncccc2/C=C/C(=O)c2cc(OC)c(OC)c(OC)c2)cc(OC)c1OC,78.3%,90.5,79.3%,65.6%,121%,76.1%,72%,84.9%,40.8%,70.9%,9.53% (active),52.1%,71.4%,102%,83.1%,97.4%,87.1%,91.9%,99.5%,79.4%
CC(=O)O[C@@H]1CC2C(C)(C)CCCC2(C)C2=C1C(=O)C(C(C)C)=CC2=O (stereo partly drawn),-47.9% (active),10.8,7.47% (active),-94.1% (active),18.6%,-70.2% (active),-3.95% (active),-63.3% (active),14%,9.69% (active),-0.431% (active),2.06% (active),-2.03% (active),-45.4% (active),13.4%,17.2%,7.5% (active),0.0354% (active),9.38% (active),15.9%
COc1ccccc1/C=C/C(=O)CCC(=O)O,102%,105,100%,85.2%,110%,101%,99%,130%,96.3%,100%,89.1%,98.8%,105%,104%,104%,98.5%,110%,107%,96%,107%
CCOC(=O)c1ccc(NC(=O)CSC(N)=O)cc1,98.6%,128,107%,56.6%,113%,102%,108%,111%,103%,84.6%,96.8%,87.3%,100%,99.1%,122%,128%,92%,109%,105%,99.3%
COc1cc(C2CC(c3cccc(Nc4ccnc5cc(Cl)ccc45)c3)=NN2C=O)cc(OC)c1OC (stereo not drawn),-18.1% (active),32,19.7%,2.53% (active),2.13% (active),-6.99% (active),-31.1% (active),-16.4% (active),2.72% (active),9.97% (active),4.97% (active),21%,23.2%,41.6%,-16.7% (active),0.586% (active),40.6%,-81.2% (active),-20.1% (active),5.17% (active)
COc1cc2ncnc(Nc3ccc(S(=O)(=O)Nc4nccs4)cc3)c2cc1OCCCN1CCOCC1,99.2%,111,98%,83.6%,103%,103%,91.7%,115%,105%,105%,108%,106%,103%,106%,107%,96.2%,106%,101%,99.9%,102%
CC(C)c1cccc(C#N)c1,120%,94,97.3%,98.7%,121%,115%,98.9%,92.3%,90%,101%,97.1%,106%,95.1%,112%,101%,106%,115%,111%,101%,91%
CCc1onc(-c2ccc(OC)cc2)c1-c1ccccc1OCCN(CC)CC,94.9%,85.2,91.4%,56.8%,92.2%,92.9%,82.4%,63.3%,75.6%,87.2%,66.5%,91.3%,96.3%,91.5%,90.8%,101%,83.3%,96.8%,89.6%,75.2%
O=c1c2cc(Cl)ccc2oc2ccc(OCCCCCN3CCCCC3)cc12,64.8%,70.3,65.1%,60.7%,69.2%,94.8%,70.8%,75.6%,39.8%,25.2%,7.54% (active),38%,55.1%,75.4%,80.6%,98.3%,72%,67.1%,80.5%,71%
O=C1Nc2ccc(Br)cc2/C1=N/c1nc(-c2ccccc2)cs1,88%,66.8,96%,63.9%,109%,94.8%,70.7%,78.9%,101%,59.2%,85.2%,75.6%,89.1%,108%,80.5%,60.7%,84%,75%,90.3%,103%

# Source: PubChem BioAssay (NCI)
